Data as given in PubChem BioAssay AID1159580 (chemical genetic matrix, 2015).
Where “and” joins values, the source holds several entries; their conditions need not be identical. Identical values can stand only once. In all, about 5,500 compounds went through this assay and about 2,000 (36%) were called active. Roughly 18% stayed inconclusive and do not appear here. No stated cut-off is given here; in the data, active means normalized growth mostly below about 0.91 (no sharp cut-off); inconclusive means no clear call, values can overlap the other calls; inactive means mostly above about 0.92. Some of the results follow.

Test: chemical genetic growth profiling, strain panel (AID 1159580);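 further: tested at 20 µM; growth read once vehicle control cultures reached saturation at 30 °C; 1 = growth at the plate median or of vehicle wells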
Conditions: S. cerevisiae deletion strains, growth OD

Measured: normalized growth

COc1c2ccccc2nc2occc12
active: locus YBR009C, strain hhf1, stronger effect = lower value 0.867 | locus YCL016C, strain dcc1, stronger effect = lower value 0.9 | locus YCL069W, strain vba3, stronger effect = lower value 0.882 | locus YDL192W, strain arf1, stronger effect = lower value 0.89 | locus YDR101C, strain arx1, stronger effect = lower value 0.876 | locus YDR195W, strain ref2 1.32 [resistant] | locus YDR502C, strain sam2, stronger effect = lower value 0.918 | locus YER015W, strain faa2, stronger effect = lower value 0.923 | locus YER155C, strain BEM2 (second series), stronger effect = lower value 0.648 | locus YGL086W, strain mad1, stronger effect = lower value 0.907 | locus YGL240W, strain doc1, stronger effect = lower value 0.791 | locus YGR135W, strain pre9, stronger effect = lower value 0.888 | locus YGR252W, strain gcn5, stronger effect = lower value 0.728 | locus YHR142W, strain chs7, stronger effect = lower value 0.842 | locus YHR200W, strain rpn10, stronger effect = lower value 0.882 | locus YJL164C, strain tpk1, stronger effect = lower value 0.907 | locus YJL166W, strain qcr8, stronger effect = lower value 0.901 | locus YKR001C, strain vps1, stronger effect = lower value 0.766 | locus YLL001W, strain dnm1, stronger effect = lower value 0.872 | locus YLR320W, strain mms22, stronger effect = lower value 0.871 | locus YLR330W, strain CHS5, stronger effect = lower value 0.917 | locus YLR371W, strain rom2, stronger effect = lower value 0.81 | locus YLR418C, strain cdc73, stronger effect = lower value 0.744 | locus YML032C, strain rad52, stronger effect = lower value 0.786 | locus YMR058W, strain fet3, stronger effect = lower value 0.894 | locus YNL071W, strain lat1, stronger effect = lower value 0.914 | locus YNL248C, strain rpa49, stronger effect = lower value 0.75 | locus YOL147C, strain pex11, stronger effect = lower value 0.924 | locus YOR001W, strain rrp6, stronger effect = lower value 0.89 | locus YOR083W, strain WHI5, stronger effect = lower value 0.852 | locus YOR106W, strain vam3, stronger effect = lower value 0.824 | locus YOR184W, strain ser1, stronger effect = lower value 0.855 | locus YOR270C, strain vph1, stronger effect = lower value 0.73 | locus YOR290C, strain snf2, stronger effect = lower value 0.858 | locus YPL051W, strain arl3, stronger effect = lower value 0.892 | locus YPL078C, strain atp4, stronger effect = lower value 0.842 | locus YPL106C, strain sse1, stronger effect = lower value 0.826 | strain wtn01, stronger effect = lower value 0.894
0.873 (inactive) and 0.874 (active): locus YJL095W, strain BCK1, stronger effect = lower value
inactive: locus YAL013W, strain DEP1, stronger effect = lower value 0.918 | locus YAL021C, strain ccr4, stronger effect = lower value 0.943 | locus YAL026C, strain drs2, stronger effect = lower value 0.914 | locus YAL030W, strain snc1, stronger effect = lower value 0.971 | locus YBL061C, strain skt5, stronger effect = lower value 0.956 | locus YBR021W, strain FUR4, stronger effect = lower value 0.993 | locus YBR023C, strain chs3, stronger effect = lower value 0.926 | locus YBR171W, strain sec66, stronger effect = lower value 0.942 | locus YBR229C, strain ROT2, stronger effect = lower value 1 | locus YBR231C, strain swc5, stronger effect = lower value 0.969 | locus YBR279W, strain paf1, stronger effect = lower value 0.949 | locus YCL011C, strain gbp2, stronger effect = lower value 0.913 | locus YCL029C, strain bik1, stronger effect = lower value 0.953 | locus YCR088W, strain abp1, stronger effect = lower value 0.991 | locus YDL005C, strain med2, stronger effect = lower value 0.972 | locus YDL035C, strain GPR1, stronger effect = lower value 0.929 | locus YDL040C, strain nat1, stronger effect = lower value 0.982 | locus YDL074C, strain BRE1, stronger effect = lower value 0.867 | locus YDL101C, strain DUN1, stronger effect = lower value 0.934 | locus YDL185W, strain tfp1, stronger effect = lower value 0.99 | locus YDR001C, strain nth1, stronger effect = lower value 0.966 | locus YDR069C, strain doa4, stronger effect = lower value 0.942 | locus YDR137W, strain rgp1, stronger effect = lower value 0.93 | locus YDR159W, strain sac3, stronger effect = lower value 0.931 | locus YDR162C, strain NBP2, stronger effect = lower value 0.926 | locus YDR297W, strain sur2, stronger effect = lower value 0.97 | locus YDR318W, strain mcm21, stronger effect = lower value 0.928 | locus YDR334W, strain swr1, stronger effect = lower value 0.945 | locus YDR335W, strain msn5, stronger effect = lower value 0.938 | locus YDR388W, stronger effect = lower value 0.993 | locus YDR392W, strain spt3, stronger effect = lower value 0.767 | locus YEL003W, strain gim4, stronger effect = lower value 0.941 | locus YEL037C, strain rad23, stronger effect = lower value 0.954 | locus YEL061C, strain CIN8 (second series), stronger effect = lower value 0.976 | locus YEL061C, strain CIN8, stronger effect = lower value 0.993 | locus YER016W, strain bim1, stronger effect = lower value 0.981 | locus YER110C, stronger effect = lower value 0.937 | locus YER111C, strain swi4, stronger effect = lower value 0.981 | locus YER155C, strain BEM2, stronger effect = lower value 1.02 | locus YER167W, strain BCK2, stronger effect = lower value 0.941 | locus YFR010W, strain ubp6, stronger effect = lower value 0.919 | locus YGL078C, strain dbp3, stronger effect = lower value 0.944 | locus YGL167C, strain pmr1, stronger effect = lower value 0.949 | locus YGL173C, strain kem1, stronger effect = lower value 0.941 | locus YGL227W, strain vid30, stronger effect = lower value 0.989 | locus YGL248W, strain PDE1, stronger effect = lower value 0.929 | locus YGL253W, strain hxk2, stronger effect = lower value 0.946 | locus YHR013C, strain ard1, stronger effect = lower value 0.967 | locus YHR027C, strain rpn1, stronger effect = lower value 0.932 | locus YHR030C, strain SLT2, stronger effect = lower value 1 and 0.88 | locus YHR079C, strain IRE1 (second series), stronger effect = lower value 0.994 | locus YHR079C, strain IRE1, stronger effect = lower value 0.868 | locus YHR094C, strain hxt1, stronger effect = lower value 1.01 | locus YHR129C, strain ARP1, stronger effect = lower value 0.967 | locus YIL066C, strain RNR3, stronger effect = lower value 0.91 | locus YIL073C, strain SPO22, stronger effect = lower value 0.939 | locus YIL125W, strain kgd1, stronger effect = lower value 0.981 | locus YIR030C, strain dcg1, stronger effect = lower value 0.992 | locus YJL092W, strain hpr5, stronger effect = lower value 0.954 | locus YJL095W, strain BCK1 (second series), stronger effect = lower value 0.968 | locus YJL115W, strain asf1, stronger effect = lower value 0.947 | locus YJL129C, strain trk1, stronger effect = lower value 1.02 | locus YJL134W, strain LCB3, stronger effect = lower value 1.01 | locus YJL154C, strain vps35, stronger effect = lower value 0.979 | locus YJL168C, strain set2, stronger effect = lower value 0.991 | locus YJL187C, strain SWE1 (second series), stronger effect = lower value 0.927 | locus YJL187C, strain SWE1, stronger effect = lower value 0.968 | locus YJR066W, strain TOR1, stronger effect = lower value 0.894 | locus YKL009W, strain mrt4, stronger effect = lower value 0.881 | locus YKL068W, stronger effect = lower value 1.02 | locus YKL085W, strain MDH1 (second series), stronger effect = lower value 0.984 | locus YKL085W, strain MDH1, stronger effect = lower value 0.984 | locus YKL160W, strain elf1, stronger effect = lower value 0.917 | locus YKR026C, strain gcn3, stronger effect = lower value 0.982 | locus YKR091W, strain srl3, stronger effect = lower value 0.969 | locus YLL026W, stronger effect = lower value 0.974 | locus YLL041C, strain sdh2, stronger effect = lower value 0.963 | locus YLR027C, strain aat2, stronger effect = lower value 0.946 | locus YLR039C, strain RIC1, stronger effect = lower value 0.925 | locus YLR058C, strain SHM2, stronger effect = lower value 0.957 | locus YLR102C, strain apc9, stronger effect = lower value 1 | locus YLR113W, strain HOG1, stronger effect = lower value 0.872 | locus YLR221C, strain rsa3, stronger effect = lower value 0.927 | locus YLR258W, strain gsy2, stronger effect = lower value 0.938 | locus YLR262C, strain YPT6 (second series), stronger effect = lower value 0.884 | locus YLR262C, strain YPT6, stronger effect = lower value 1.04 | locus YLR268W, strain sec22, stronger effect = lower value 0.896 | locus YLR342W, strain FKS1, stronger effect = lower value 0.974 | locus YLR357W, strain rsc2, stronger effect = lower value 1.04 | locus YLR370C, strain arc18, stronger effect = lower value 0.967 | locus YLR384C, strain iki3, stronger effect = lower value 0.981 | locus YML016C, strain PPZ1, stronger effect = lower value 0.975 | locus YML120C, strain ndi1, stronger effect = lower value 0.915 | locus YML124C, strain tub3, stronger effect = lower value 0.978 | locus YMR078C, strain ctf18, stronger effect = lower value 0.974 | locus YMR125W, strain sto1, stronger effect = lower value 0.983 | locus YMR129W, stronger effect = lower value 0.975 | locus YMR205C, strain PFK2, stronger effect = lower value 0.938 | locus YMR223W, strain ubp8, stronger effect = lower value 0.912 | locus YMR231W, strain pep5, stronger effect = lower value 0.994 | locus YMR263W, strain SAP30, stronger effect = lower value 0.952 | locus YMR307W, strain GAS1, stronger effect = lower value 1.15 | locus YNL067W, strain RPL9B, stronger effect = lower value 0.951 | locus YNL128W, strain TEP1, stronger effect = lower value 0.952 | locus YNL153C, strain GIM3, stronger effect = lower value 0.889 | locus YNL183C, strain NPR1, stronger effect = lower value 0.865 | locus YNL209W, strain ssb2, stronger effect = lower value 0.952 | locus YNL233W, strain BNI4, stronger effect = lower value 0.888 | locus YNL250W, strain rad50, stronger effect = lower value 0.963 | locus YNL271C, strain bni1, stronger effect = lower value 0.985 | locus YNL298W, strain CLA4, stronger effect = lower value 0.909 | locus YNL307C, strain MCK1, stronger effect = lower value 0.908 | locus YNL322C, strain KRE1 (second series), stronger effect = lower value 0.982 | locus YNR049C, strain mso1, stronger effect = lower value 0.983 | locus YNR052C, strain pop2, stronger effect = lower value 0.955 | locus YOL012C, strain htz1 1.22 | locus YOR061W, strain CKA2, stronger effect = lower value 0.962 | locus YOR069W, strain VPS5, stronger effect = lower value 0.985 | locus YOR070C, strain gyp1, stronger effect = lower value 0.965 | locus YOR080W, strain dia2, stronger effect = lower value 0.962 | locus YOR136W, strain idh2, stronger effect = lower value 0.978 | locus YOR144C, strain elg1, stronger effect = lower value 0.97 | locus YOR231W, strain MKK1, stronger effect = lower value 0.861 | locus YOR265W, strain rbl2, stronger effect = lower value 0.98 | locus YOR316C, strain cot1, stronger effect = lower value 1.02 | locus YPL240C, strain hsp82, stronger effect = lower value 0.973 | locus YPL256C, strain CLN2, stronger effect = lower value 0.981 | locus YPR119W, strain clb2, stronger effect = lower value 1 | locus YPR141C, strain kar3, stronger effect = lower value 1.04 | locus YPR163C, strain tif3, stronger effect = lower value 0.925 | locus YPR167C, strain met16, stronger effect = lower value 0.953
